Assay outcomes: PubChem, several laboratories
ARNT TACC3 PPI – disruptors of human ARNT/TACC3 interaction | inhibition, % at 9.99 µM | AID 623870 | AlphaScreen His-ARNT PAS-B/GST-TACC3 binding, luminescence; TACC3 fragment carries E629A point mutation | 0.66% of 390,000 active;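 active means mean inhibition of replicates at least 50% and at least half of replicates each reaching 50%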;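 further: 0% = complete ARNT plus TACC3 wells and 100% = ARNT alone without TACC3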
NadD block – inhibitors of Staphylococcus aureus NadD; purified NadD enzyme, colorimetric absorbance read-out; inhibition, % at 20 µM; 0.78% of 360,000 active; in the data active means inhibition above about 26%
DAGLB inh – diacylglycerol lipase beta (human) inhibition | HEK293T DAGLB membrane lysate, EnzChek fluorogenic substrate | inhibition, % at 5.17 µM | AID 504411 | 0.059% of 340,000 active; in the data active means inhibition above about 34%;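 further: 0% = enzyme with vehicle and 100% = wells lacking enzyme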
HGIII-sPLA2 inh – Inhibits HGIII-sPLA2 liposome hydrolysis, primary screen; Q9NZ20; 0.56% of 370,000 active; AID 743126; QFRET BODIPY PC-A2 liposome hydrolysis, fluorescence; inhibition, % at 12.2 µM;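 active means inhibition above mean plus 3 SD of compounds lying within the high and low control bounds, cut at about 19% in these data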;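 further: 0% = median of test compound wells and 100% = no enzyme DMSO wells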
Neddyl block – inhibitors of human cullin neddylation. P61081+Q13564. TR-FRET cullin neddylation, biochemical. 0.58% of 360,000 active. AID 651699. inhibition, % at 25 µM; in the data active means inhibition above about 36%
Neddyl inh conf – confirmation of human cullin neddylation inhibitors; AID 652217; TR-FRET cullin neddylation biochemical assay; calls only at 25 µM; shares compounds with Neddyl block; 13% of 1,800 active; in the data active means inhibition above about 40%;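 further: neddylation substrate is the cullin 1 ring ligase complex with SKP2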
An asterisk follows results filed as active; i = inactive; nt = no result given; + = active, no number. Most compounds without a hit are left out; they make up all but 2% or so of the library.

SMILES	ARNT TACC3 PPI	NadD block	DAGLB inh	HGIII-sPLA2 inh	Neddyl block	Neddyl inh conf
COc1ccc(-c2nn(-c3ccccc3)cc2C2CC(c3cccs3)=NN2C(=O)CCC(=O)O)cc1 (configuration not stated)	3	16	2	16	46*	i
COc1ccc(-c2cnc3c(c2)C(=O)N([C@@H](C)CO)C[C@H](C)[C@H](CN(C)Cc2cccnc2)O3)cc1	-10	nt	nt	nt	nt	nt
CCCCCNC(=O)c1nc(-c2c(F)cccc2F)oc1-c1ccccc1	nt	nt	nt	5	nt	nt
C/C(=N\Nc1nc2ccccc2s1)c1ccc(Br)s1	nt	-1	-3	-4	12	nt
COC(=O)COc1ccc2oc(=O)cc(-c3cc4cccc(OC)c4o3)c2c1	-5	-8	-1	9	42*	i
C[C@@H]1CN([C@H](C)CO)C(=O)c2cc(NC(=O)CCC(F)(F)F)ccc2O[C@@H](C)CCCCO[C@H]1CN(C)S(=O)(=O)c1cccs1	11	nt	nt	nt	nt	nt
Nc1nc(NC(=O)C(Cl)(Cl)Cl)nn1-c1ccccc1	64*	0	2	2	-8	nt
O=C(NCCO)c1ccc2c3n(nc2c1)-c1ccccc1CO3	12	-3	1	7	35*	i
C[C@H]1CN([C@@H](C)CO)C(=O)c2cc(NC(=O)Nc3ccc4c(c3)OCO4)ccc2O[C@@H]1CN(C)Cc1ccc(-c2ccccc2)cc1	1	nt	nt	nt	nt	nt
CCSc1ncc(Cl)c(C(=O)Nc2ccccc2Cl)n1	-2	-5	-15	9	18	nt
COc1ccc2sc(NC(=O)c3ccco3)nc2c1	-4	9	3	14	40*	i
CCn1c2ccccc2c2nc3cc(OC)c(OC)cc3nc21	-9	-8	-2	5	48*	nt
CC(C)(C)n1nnnc1SCC(=O)Nc1nn(-c2ccccc2)nc1C(N)=O	-10	1	1	-2	48*	i
Cc1cc(Br)c(NC(=O)c2ccccc2[N+](=O)[O-])cc1C	nt	4	-3	4	-9	nt
O=c1cc(CCl)[nH]c2nc3ccccc3n12	-9	0	-3	16	42*	i
Cc1nonc1C(=O)N/N=C/c1ccc(O)cc1O	66*	-1	3	-15	9	nt
N#Cc1ccc(/C=C(\C(=O)C(=O)O)c2ccc3ccccc3n2)cc1	-5	-4	1	-35	39*	i
Cc1c(C)c2cc(Cl)c(OCc3nn[nH]n3)cc2oc1=O	6	-4	2	11	47*	i
C/C=C/c1cnc2c(c1)C(=O)N([C@H](C)CO)C[C@@H](C)[C@@H](CN(C)C(=O)Nc1c(C)noc1C)O2	6	nt	nt	nt	nt	nt
Oc1ccc(/C=N\Nc2cc(N3CCOCC3)nc(N3CCOCC3)n2)c(O)c1	nt	7	2	-15	4	nt
Cc1cc(=O)n2[nH]c(-c3ccccc3)cc2n1	1	1	-3	1	44*	i
COCCOC(=O)C(C#N)c1nc2ccccc2nc1N1CCCC1 (configuration not stated)	11	0	2	3	41*	i
O=C1CCN(Cc2ccccc2)C=C1c1ccc(Cl)cc1	1	0	0	4	-28	nt
CN1C(=O)c2cc(NC(=O)C3CCOCC3)ccc2OC[C@@H]2O[C@@H](CC(=O)O)CC[C@@H]21	-8	nt	nt	nt	nt	nt
N#Cc1c[nH]n2c(=O)c3c(nc12)CCC3	1	-6	-4	-1	7	nt
SMILES	ARNT TACC3 PPI	NadD block	DAGLB inh	HGIII-sPLA2 inh	Neddyl block	Neddyl inh conf
COc1ccc(OC)c(/C=N/NC(=O)c2ccc(N(C)S(=O)(=O)c3ccccc3)cc2)c1	-13	6	-5	-6	nt	nt
O=C(CCS(=O)(=O)c1ccc(F)cc1)Nc1nc(-c2ccccn2)cs1	60*	-3	0	-6	0	nt
Cc1cc([N+](=O)[O-])nn1CC(=O)N/N=C/c1ccccc1Br	5	3	-3	1	-12	nt
C=CCNC(=S)/N=c1/ccccn1CCC	-3	0	1	7	51*	i
COc1ccc(C(CC(=O)N2CCCCC2)c2c(OC)cc(OC)c3ccc(=O)oc23)cc1 (configuration not stated)	-2	6	1	-6	47*	+
C[C@@H]1CN([C@@H](C)CO)S(=O)(=O)c2ccc(C3=CCCC3)cc2O[C@H]1CN(C)CC1CCCC1	0	nt	nt	nt	nt	nt
NC1=Nc2cccc3cccc1c23	19	-6	2	-2	49*	i
